A short description of experiment [1]: NCI Yeast Anticancer Drug Screen. Data for the rad50 strain (AID 155).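 Also: 0% = growth of vehicle-only cultures of the same strain.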 The conditions noted are these: S. cerevisiae rad50 strain growth inhibition; at 50.0 µM; active compounds read high. The procedure, abridged:
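Yeast carrying a defined DNA repair defect were exposed to test compounds, and growth was compared with vehicle-treated controls to give percent inhibition.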

Experiment [2] in a line: NCI Yeast Anticancer Drug Screen. Data for the mec2-1 strain (AID 157). As to conditions: S. cerevisiae mec2-1 strain, at 50.0 µM, active compounds read high. The procedure, abridged:
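Compounds were applied to mec2-1 yeast cells. Their growth was then compared with that of vehicle-treated cultures to give growth inhibition.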

Experiment [3] in a line: NCI Yeast Anticancer Drug Screen. Data for the sgs1 mgt1 strain (AID 161).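 Also: 0% = growth of cultures given vehicle only.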 The conditions noted are these: S. cerevisiae sgs1 mgt1 strain, at 50.0 µM, active compounds read high. The procedure, abridged:
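This yeast growth screen uses a strain with defined DNA-repair lesions; compound-treated growth is compared with vehicle-treated growth.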

Experiment [4] in a line: NCI Yeast Anticancer Drug Screen. Data for the cln2 rad14 strain (AID 165).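 Also: 0% = growth equal to vehicle treated cultures.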 The conditions noted are these: S. cerevisiae cln2 rad14 strain, at 50.0 µM, active compounds read high. The procedure, abridged:
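Strain: cln2 rad14 yeast, altered in cell cycle control and DNA damage repair. Read-out: growth inhibition vs vehicle.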

Experiment [5] can be described thus: NCI Yeast Anticancer Drug Screen. Data for the bub3 strain (AID 167). The conditions noted are these: S. cerevisiae bub3 mutant strain, at 50.0 µM, active compounds read high. The procedure, abridged:
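Compounds were applied to a genetically altered yeast strain carrying a cell-cycle control defect. Growth inhibition was scored against vehicle-treated controls.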

Experiment [6] in a line: NCI Yeast Anticancer Drug Screen. Data for the mlh1 rad18 strain (AID 175). The conditions noted are these: S. cerevisiae mlh1 rad18 strain growth inhibition; at 50.0 µM; active compounds read high. The procedure, abridged: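 A repair-deficient yeast strain is exposed to test compound, and growth is scored relative to vehicle-treated controls.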

The panel holds about 79,000 compounds, 15% with a hit somewhere; the sample as a whole holds those more often. Values without a mark were called inactive. Calls of active or inactive are those of the source. Rule as the data show it: active = growth inhibition above about 70%; inactive = the rest.

With `Cc1ccc2c(c1)nc(-c1ccccn1)n2CCc1ccncc1`, the growth inhibition in experiment [1] is 62.5%; in experiment [2] it was 34.1%; in experiment [3], 77% (active); in experiment [4], 90.3% (active); in experiment [5], 92.7% (active); in experiment [6], 53.8%.

In the case of `CC(C)CCC(=O)O`, the growth inhibition is -8.45% in experiment [1]; -9.1% in experiment [2]; -4.4% in experiment [3]; -9.6% in experiment [4]; 3.8% in experiment [5]; -10.4% in experiment [6].

`CCCCN(CCCC)CC(O)C=O` (stereo unspecified): the growth inhibition is -7.95% in experiment [1]; -3.95% in experiment [2]; -0.5% in experiment [3]; -4.85% in experiment [4]; -8.4% in experiment [5]; 2.95% in experiment [6].

As to `CC(C)(C)CC(C)(C)NC(=O)CCl`, the growth inhibition in experiment [1] is -6.05%; in experiment [2], 2.15%; in experiment [3] it was 2.6%; in experiment [4], -4.85%; in experiment [5] it was 10.3%; in experiment [6], -5.45%.

Take `CC(C(=O)O)C1Nc2ccccc2NC1=O` (stereo unspecified): the growth inhibition in experiment [1] was 13.4%; in experiment [2], 28.6%; in experiment [3], 7.05%; in experiment [4], -12.4%; in experiment [5], -18.7%; in experiment [6], 0.3%.

Regarding `CC(C)N(C)c1ncnc2c1cnn2C`, the growth inhibition in experiment [1] was -1.55%; in experiment [2], -2.85%; in experiment [3] it was -3.95%; in experiment [4], -14.8%; in experiment [5] it was 1.75%; in experiment [6] it was -14%.

As for `Nc1ccccc1CCO`, the growth inhibition in experiment [1] is 14.5%; in experiment [2] it was -6.75%; in experiment [3], 30.9%; in experiment [4], 13.2%; in experiment [5] it was -5.8%; in experiment [6], 19.5%.

Turning to `S=c1sc2c(Cl)ncnc2n1-c1ccccc1`, the growth inhibition is 1.55% in experiment [1]; 24.4% in experiment [2]; 13.2% in experiment [3]; 11.8% in experiment [4]; 9.7% in experiment [5]; 5.6% in experiment [6].

For the compound `CCC1(c2ccccc2)SCC(=O)NC1=O` (stereo unspecified), the growth inhibition in experiment [1] was 21.1%; in experiment [2], 4.5%; in experiment [3] it was 12.8%; in experiment [4], 10.8%; in experiment [5], 18.4%; in experiment [6], 6.95%.

As for `O=C(CNOCc1ccccc1)OCc1ccccc1`, the growth inhibition in experiment [1] was 25.5%; in experiment [2] it was 16.1%; in experiment [3] it was 2.65%; in experiment [4], -6.8%; in experiment [5] it was 3.45%; in experiment [6], 19.4%.

For `COc1cc(C(=O)CBr)c(OC)cc1C`, the growth inhibition in experiment [1] is 10.9%; in experiment [2], -10.7%; in experiment [3], 38%; in experiment [4], 17%; in experiment [5], 2.15%; in experiment [6], 46.8%.

As to `CN(C)c1ccc(N2C(=S)SC(=Nc3ccccc3)C2=Nc2ccccc2)cc1`, the growth inhibition in experiment [1] was -6%; in experiment [2], -13.6%; in experiment [3], -10.8%; in experiment [4] it was 7.05%; in experiment [5], -1.5%; in experiment [6], 3.45%.

Regarding `NS(=O)(=O)c1ccc(NC(=O)/C=C\C(=O)O)cc1`, the growth inhibition in experiment [1] was -15.6%; in experiment [2] it was -27.2%; in experiment [3], 17.1%; in experiment [4] it was -1.4%; in experiment [5], -4.2%; in experiment [6] it was -9.6%.

With `O=c1c2cc([N+](=O)[O-])ccc2n2n1CCCC2`, the growth inhibition was 15.1% in experiment [1]; 9.45% in experiment [2]; -13.8% in experiment [3]; 16.9% in experiment [4]; -16% in experiment [5]; -10.4% in experiment [6].

`COc1cc(/C=C/C=C2\CC(C)C/C(=C\C=C\c3ccc(O)c(OC)c3)C2=O)ccc1O` (stereo unspecified): the growth inhibition in experiment [1] is 9%; in experiment [2], 8.3%; in experiment [3], 6.05%; in experiment [4], 18.2%; in experiment [5] it was 0.85%; in experiment [6], 8.2%.

For the compound `Nc1nc(N)c(-c2ccc(Cl)cc2)c(CNc2cccc([N+](=O)[O-])c2)n1`, the growth inhibition is 90.9% (active) in experiment [1]; 91.3% (active) in experiment [2]; 97.7% (active) in experiment [3]; 95% (active) in experiment [4]; 98.1% (active) in experiment [5]; 99.2% (active) in experiment [6].

For `CNC(=O)Nc1ccccc1`, the growth inhibition is 27.4% in experiment [1]; -0.55% in experiment [2]; -12.1% in experiment [3]; 16.9% in experiment [4]; -21.9% in experiment [5]; 7.6% in experiment [6].

As for `COc1ccc2c(N=[N+]=[N-])c(-c3ccccc3)c(=O)oc2c1`, the growth inhibition in experiment [1] is 11.8%; in experiment [2] it was 2.6%; in experiment [3], 35.6%; in experiment [4], 17.2%; in experiment [5], 3.15%; in experiment [6], 30.9%.

For the compound `Cn1cc(C(C)(c2ccccc2)c2cn(C)c3ccccc23)c2ccccc21`, the growth inhibition in experiment [1] was -13.8%; in experiment [2] it was -6%; in experiment [3], -4.25%; in experiment [4], -24.2%; in experiment [5], -5.6%; in experiment [6], -11%.

In the case of `CC(=O)NC1c2ccccc2-c2ccccc21`, the growth inhibition is -5.1% in experiment [1]; 34.2% in experiment [2]; -1.15% in experiment [3]; 42% in experiment [4]; 17.3% in experiment [5]; 3.8% in experiment [6].

Consider `O=C(NCc1ccccc1)c1cc(Cl)ccc1O`, for which the growth inhibition in experiment [1] is -20.3%; in experiment [2], -7.1%; in experiment [3], -7.65%; in experiment [4], -37.4%; in experiment [5] it was 0.95%; in experiment [6] it was 5.35%.

As to `CCN(CC)C(C)(C)C(=O)/C=C/c1ccc(C)cc1`, the growth inhibition in experiment [1] was 5.45%; in experiment [2], -3.75%; in experiment [3], -16.5%; in experiment [4] it was 12.3%; in experiment [5], 5.75%; in experiment [6], 43.1%.

Turning to `CC1=CC(=O)C(C(C)C)=CC1=O`, the growth inhibition in experiment [1] was -9.55%; in experiment [2], 7.25%; in experiment [3], -4.25%; in experiment [4], 22.6%; in experiment [5], 4.7%; in experiment [6], 0.5%.

As to `CCOC(=O)/C(=C\n1c(=O)[nH]c(=O)[nH]c1=S)C(=O)c1ccccc1`, the growth inhibition in experiment [1] was -22.8%; in experiment [2], -17.4%; in experiment [3], -9.25%; in experiment [4], 7.35%; in experiment [5] it was -17.9%; in experiment [6] it was -13.2%.

On to `O=C1NC(CN2CCC(O)CC2)C(=O)NC1CN1CCC(O)CC1` (stereo unspecified), for which the growth inhibition in experiment [1] is 0.6%; in experiment [2], 7.7%; in experiment [3], -10.2%; in experiment [4], 2.4%; in experiment [5] it was -1.05%; in experiment [6] it was -0.35%.

For the compound `COc1ccc(NC(=O)CC(=O)N/N=C/c2ccc(N(CCC#N)S(=O)(=O)c3ccccc3)cc2)cc1`, the growth inhibition in experiment [1] is -35.5%; in experiment [2], -11.8%; in experiment [3], -29.5%; in experiment [4], 8.15%; in experiment [5], -11.2%; in experiment [6], -2.75%.

Turning to `Nc1cccc(CC(=O)c2ccccc2)n1`, the growth inhibition in experiment [1] is -4.3%; in experiment [2] it was -11%; in experiment [3], -7.9%; in experiment [4] it was -8.55%; in experiment [5] it was -3.05%; in experiment [6], -13.1%.

For `CC1CC(C)OC(c2ccccc2)O1` (stereo unspecified), the growth inhibition in experiment [1] was 19.1%; in experiment [2], -1.5%; in experiment [3], -2.7%; in experiment [4], -20.1%; in experiment [5], -5%; in experiment [6], 19.7%.

In the case of `c1ccc(-c2nsc3ccccc23)cc1`, the growth inhibition in experiment [1] was 14.3%; in experiment [2] it was -6.35%; in experiment [3], -8.25%; in experiment [4], -31.1%; in experiment [5] it was -14.8%; in experiment [6], 5.75%.

As to `O=C(Nc1ccc(CCO)cc1)Nc1ccc(Cl)cc1[N+](=O)[O-]`, the growth inhibition in experiment [1] is -6.35%; in experiment [2], 34.9%; in experiment [3], 25.8%; in experiment [4], -18.7%; in experiment [5], 21.6%; in experiment [6] it was 17.6%.

Turning to `Clc1ccc(-c2oc(-c3ccc(Cl)cc3)c3ccccc23)cc1`, the growth inhibition in experiment [1] is -3.85%; in experiment [2] it was -13.2%; in experiment [3], 4.75%; in experiment [4], -78.2%; in experiment [5], -15.5%; in experiment [6] it was -23.6%.

As for `Nc1ccc2nc3c4ccccc4c(O)n3nc2c1`, the growth inhibition is -18.5% in experiment [1]; -9.15% in experiment [2]; -18.6% in experiment [3]; -47.9% in experiment [4]; -6.2% in experiment [5]; 14.6% in experiment [6].

Regarding `O=C(NCC1CC1)NC(=O)c1ccccc1F`, the growth inhibition is -4.3% in experiment [1]; -34.6% in experiment [2]; -14.3% in experiment [3]; 16.6% in experiment [4]; -10.6% in experiment [5]; -16.9% in experiment [6].

Consider `O=C1OC(c2ccccc2)=N/C1=C\c1cccc(F)c1`, for which the growth inhibition is -18.4% in experiment [1]; -18.2% in experiment [2]; -23.1% in experiment [3]; -6.95% in experiment [4]; -16.1% in experiment [5]; 6.25% in experiment [6].

Regarding `CCCC(O)C(C)(C)C` (stereo unspecified), the growth inhibition in experiment [1] is -35.7%; in experiment [2], -67.5%; in experiment [3] it was -51.6%; in experiment [4] it was -11.2%; in experiment [5], -43.5%; in experiment [6] it was -42%.

Take `CC(=O)OCCOCNC(=S)N/N=C(\C)c1cccs1`: the growth inhibition was 10.3% in experiment [1]; -13.6% in experiment [2]; 4.8% in experiment [3]; 34.1% in experiment [4]; 4.3% in experiment [5]; -8.95% in experiment [6].

Source of the values: PubChem BioAssay (NCI).
